The values that follow come from PubChem BioAssay (EPA / NIEHS).

A short description of assay [1]: ATG_E_Box_CIS: Attagene CIS-FACTORIAL HepG2 Assay for human Enhancer Box (E-box) (AID 2282936). The following applies: HepG2 E-box cis-reporter transcription, actives raise or lower the signal. Put shortly: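 E-box-driven reporter transcripts measured in transiently transfected HepG2 after 24 h exposure: RNA reverse-transcribed, PCR-amplified, fluorescently labelled, digested and resolved by capillary electrophoresis. Gain or loss relative to DMSO.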

Assay [2] is described as follows: ATG_M_61_CIS: Attagene CIS-FACTORIAL HepG2 Assay for M61 Transcription Factor (Internal Marker) (AID 2282937). The following applies: HepG2 Attagene CIS-FACTORIAL M61 internal marker reporter; actives raise or lower the signal. The essentials:
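Fluorescence from labelled cDNA fragments, separated by capillary electrophoresis, quantifies reporter induction. HepG2 cells bearing transiently transfected cis-promoter MRTUs were incubated with test chemical for 24 h; DMSO defined baseline for gain/loss fitting.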

Assay [3] in a line: ATG_EGR_CIS: Attagene CIS-FACTORIAL HepG2 Assay for human Early Growth Response 1 (EGR1) (AID 2282938). The following applies: HepG2 Attagene CIS-FACTORIAL EGR reporter mRNA; actives raise or lower the signal. The essentials: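 Cell-based multiplex transcription assay: HepG2 carrying transfected cis-element reporter units, 24 h chemical treatment. Fluorescence from capillary electrophoresis of RT-PCR products gives mRNA levels; fitting is bidirectional relative to DMSO.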

Assay [4] can be described thus: ATG_ERE_CIS: Attagene CIS-FACTORIAL HepG2 Assay for Estrogen Response Element (ERE) (AID 2282940). Conditions: HepG2 ERE cis-reporter, Attagene RNA transcript; actives raise or lower the signal. Put shortly: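 Human liver cells (HepG2) bearing transiently transfected, promoter-regulated reporter units were exposed 24 h. Reporter mRNA induction was detected by capillary electrophoresis of labelled RT-PCR products and fitted bidirectionally to DMSO.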

Assay [5] in a line: ATG_Ets_CIS: Attagene CIS-FACTORIAL HepG2 Assay for human Erythroblast Transformation Specific (ETS) (AID 2282941). The following applies: HepG2 ETS cis-reporter transcription, actives raise or lower the signal. The essentials:
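Cis-regulated reporter mRNA induction in HepG2 (transient transfection), 24 h exposure, RT-PCR plus capillary electrophoresis detection; DMSO serves as negative control and baseline.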

Assay [6] deals with Hepatocyte nuclear factor 3-beta (Homo sapiens) (UniProt Q9Y261). In words: ATG_FoxA2_CIS: Attagene CIS-FACTORIAL HepG2 Assay for human Forkhead box A2 (FOXA2) (AID 2282942). The following applies: HepG2 cis-reporter transcription factor activity, 24 h; actives raise or lower the signal. Put shortly:
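In transiently transfected human HepG2 cells, promoter-driven reporter mRNA levels after 24 h chemical exposure are determined via RT-PCR with capillary electrophoresis. DMSO serves as baseline for bidirectional fitting.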

The nature of assay [7]: ATG_GATA_CIS: Attagene CIS-FACTORIAL HepG2 Assay for human GATA Binding Protein (AID 2282944). Conditions: HepG2 GATA cis-element reporter, Attagene multiplex mRNA; actives raise or lower the signal. The essentials: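 Transfected cis-reporter HepG2 cells were treated with chemicals for 24 hours. Total RNA was then converted to cDNA, amplified with reporter-specific primers and analysed by fluorescent capillary electrophoresis, using DMSO-treated wells as baseline.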

Assay [8] is described as follows: ATG_GLI_CIS: Attagene CIS-FACTORIAL HepG2 Assay for human Zinc Finger Protein GLI1 (AID 2282945). Conditions: HepG2, Attagene cis-factorial reporter mRNA, GLI element; actives raise or lower the signal. Put shortly: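 Bidirectional curve fits relative to DMSO, using reporter mRNA levels from RT-PCR plus capillary electrophoresis. Cells were HepG2 transiently carrying cis-regulated reporter constructs, harvested 24 h after dosing.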

Assay [9] addresses Bile acid receptor (Homo sapiens) (UniProt Q96RI1). As to the kind of experiment: ATG_IR1_CIS: Attagene CIS-FACTORIAL HepG2 Assay for human Nuclear Receptor Subfamily 1 Group H Member 4 (NR1H4), IR1 submotif (AID 2282946). Conditions: IR1 reporter transcription, actives raise or lower the signal. Put shortly:
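HepG2 cells transiently transfected with multiplexed cis-element reporter units read endogenous transcription factor activity. After 24 h compound exposure, reporter mRNA was quantified by RT-PCR, fluorescent labelling, HpaI digestion and capillary electrophoresis; bidirectional fitting versus DMSO baseline.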

Assay [10] in a line: ATG_GRE_CIS: Attagene CIS-FACTORIAL HepG2 Assay for human Glucocorticoid Response Elements (GRE) (AID 2282947). Conditions: HepG2 GRE cis-reporter, Attagene multiplex mRNA; actives raise or lower the signal. Put shortly: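 Reporter transcripts read by RT-PCR with capillary electrophoresis fluorescence after a 24 h chemical exposure of HepG2 cells transiently transfected with multiple cis-element reporter units. Gain or loss fitted against DMSO.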

Assay [11] can be described thus: ATG_ISRE_CIS: Attagene CIS-FACTORIAL HepG2 Assay for human Interferon Regulatory Factor 1 (IRF1) binding to an Interferon-Stimulated Response Element (ISRE) (AID 2282948). Conditions: HepG2 ISRE cis-reporter (Attagene), mRNA transcription readout; actives raise or lower the signal. Put shortly: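 Multiplexed mRNA reporter readout in human liver HepG2 cells: cis-element-driven reporters transfected, compound added for 24 h, transcripts amplified, fluorescently labelled and sized by capillary electrophoresis; curve fitting bidirectional against DMSO.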

Assay [12] in a line: ATG_M_32_CIS: Attagene CIS-FACTORIAL HepG2 Assay for M32 Transcription Factor (Internal Marker) (AID 2282949).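 Also: background control marker of the multiplexed CIS panel rather than a real target.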 Conditions: HepG2 Attagene cis-factorial M32 reporter, mRNA; actives raise or lower the signal. Put shortly: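 HepG2 human liver cells transiently transfected with cis-promoter-driven multiple reporter transcription units, dosed 24 h. Reporter mRNA quantified by RT-PCR, FAM-labelled primer extension, HpaI digest and capillary electrophoresis; bidirectional fit versus DMSO baseline.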

Assay [13] in a line: ATG_M_06_CIS: Attagene CIS-FACTORIAL HepG2 Assay for M06 Transcription Factor (Internal Marker) (AID 2282950). Conditions: HepG2 Attagene CIS-FACTORIAL M06 internal marker reporter; actives raise or lower the signal. The essentials:
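Cells (HepG2, transiently carrying cis-driven reporter units) receive chemical for 24 h before RNA isolation. Reporter cDNA is PCR-amplified, FAM-labelled by primer extension, HpaI-digested and sized on a capillary analyser.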

Assay [14] has as its target Hypoxia-inducible factor 1-alpha (Homo sapiens) (UniProt Q16665). In words: ATG_HIF1a_CIS: Attagene CIS-FACTORIAL HepG2 Assay for human Hypoxia Inducible Factor 1 (HIF1A) (AID 2282951). Conditions: HepG2 Attagene cis-factorial HIF1a reporter transcription; actives raise or lower the signal. The essentials:
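In this multiplexed cell assay, HepG2 cells bearing transfected cis reporters are dosed for 24 h and reporter mRNA is read by RT-PCR plus capillary electrophoresis; signal increases and decreases are both scored against DMSO.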

Assay [15] has as its target Hepatocyte nuclear factor 6 (Homo sapiens) (UniProt Q9UBC0). In words: ATG_HNF6_CIS: Attagene CIS-FACTORIAL HepG2 Assay for human Hepatocyte Nuclear Factor 6 (HNF6) (AID 2282952). Conditions: HepG2 Attagene cis-factorial HNF6 reporter transcription; actives raise or lower the signal. The essentials:
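Using cis-element reporters in HepG2 liver cells, the assay tracks endogenous factor-driven transcription 24 h post-dosing. Signal comes from 6-FAM-labelled, HpaI-digested RT-PCR fragments, with gain or loss scored against DMSO.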

The target of assay [16] is Heat shock factor protein 1 (Homo sapiens) (UniProt Q00613). As to the kind of experiment: ATG_HSE_CIS: Attagene CIS-FACTORIAL HepG2 Assay for human Heat Shock Transcription Factor 1 (HSE) (AID 2282953). The following applies: HepG2 HSE cis-reporter, Attagene RNA transcription; actives raise or lower the signal. The essentials: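 Liver-derived HepG2 cells carry transiently introduced multiple reporter units governed by cis promoters. Reporter RNA measured 24 h post-dose through reverse transcription, PCR amplification, fluorescent labelling and capillary electrophoresis, normalised to DMSO.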

Assay [17] can be described thus: ATG_MRE_CIS: Attagene CIS-FACTORIAL HepG2 Assay for human Metal Responsive Element (MRE) (AID 2282954). The following applies: HepG2 MRE cis-reporter transcription, Attagene multiplex; actives raise or lower the signal. Put shortly: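 Endogenous MRE-dependent transcription read as reporter mRNA in transiently transfected human HepG2 cells at 24 h. RNA reverse-transcribed, PCR-amplified, labelled and resolved by capillary electrophoresis; gain or loss relative to DMSO.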

Assay [18] in a line: ATG_PBREM_CIS: Attagene CIS-FACTORIAL HepG2 Assay for human Phenobarbital-responsive Enhancer Module (PBREM) (AID 2282955). Conditions: HepG2 PBREM cis-reporter, Attagene multiplexed transcription; actives raise or lower the signal. Put shortly:
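After a 24 h incubation with test chemical, transfected HepG2 cells yield total RNA; reporter-specific RT-PCR products are fluorescently labelled, HpaI-digested and resolved by capillary electrophoresis against ROX size standards.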

Active and inactive are the calls of the source. The calls were made as follows: active = hit-call score of the fitted dose curve at least 0.9, where 1 is the maximum; inactive = score below 0.9.

Chain of Hepatocyte nuclear factor 3-beta (Homo sapiens) (Q9Y261 whole entry, looked up): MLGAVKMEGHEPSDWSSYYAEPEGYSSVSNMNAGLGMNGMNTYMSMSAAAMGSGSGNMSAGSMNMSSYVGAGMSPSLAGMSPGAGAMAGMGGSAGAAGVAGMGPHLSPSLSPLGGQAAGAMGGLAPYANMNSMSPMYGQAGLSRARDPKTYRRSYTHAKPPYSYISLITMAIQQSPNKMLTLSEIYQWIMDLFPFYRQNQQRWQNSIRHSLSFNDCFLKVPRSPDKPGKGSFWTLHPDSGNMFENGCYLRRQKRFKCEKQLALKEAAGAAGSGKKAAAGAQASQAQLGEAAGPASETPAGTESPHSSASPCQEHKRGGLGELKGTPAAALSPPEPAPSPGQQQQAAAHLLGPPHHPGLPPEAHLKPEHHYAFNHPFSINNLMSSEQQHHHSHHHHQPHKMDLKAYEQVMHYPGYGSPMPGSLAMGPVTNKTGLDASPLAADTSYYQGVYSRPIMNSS
Chain of Heat shock factor protein 1 (Homo sapiens) (Q00613 whole entry, looked up): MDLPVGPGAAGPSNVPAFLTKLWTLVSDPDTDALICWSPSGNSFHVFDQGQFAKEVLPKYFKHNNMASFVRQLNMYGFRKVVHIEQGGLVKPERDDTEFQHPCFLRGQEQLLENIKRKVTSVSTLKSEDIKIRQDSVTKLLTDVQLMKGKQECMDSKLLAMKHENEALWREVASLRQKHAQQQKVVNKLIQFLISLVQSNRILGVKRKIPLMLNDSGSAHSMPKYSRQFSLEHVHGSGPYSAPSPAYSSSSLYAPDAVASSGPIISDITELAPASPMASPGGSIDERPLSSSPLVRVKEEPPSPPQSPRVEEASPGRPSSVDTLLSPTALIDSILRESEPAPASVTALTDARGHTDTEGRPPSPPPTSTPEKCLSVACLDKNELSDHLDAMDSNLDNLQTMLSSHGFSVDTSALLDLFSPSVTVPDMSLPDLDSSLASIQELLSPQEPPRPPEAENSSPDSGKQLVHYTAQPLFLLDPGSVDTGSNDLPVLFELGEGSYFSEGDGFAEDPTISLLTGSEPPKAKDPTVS
Chain of Bile acid receptor (Homo sapiens) (Q96RI1 whole entry, looked up): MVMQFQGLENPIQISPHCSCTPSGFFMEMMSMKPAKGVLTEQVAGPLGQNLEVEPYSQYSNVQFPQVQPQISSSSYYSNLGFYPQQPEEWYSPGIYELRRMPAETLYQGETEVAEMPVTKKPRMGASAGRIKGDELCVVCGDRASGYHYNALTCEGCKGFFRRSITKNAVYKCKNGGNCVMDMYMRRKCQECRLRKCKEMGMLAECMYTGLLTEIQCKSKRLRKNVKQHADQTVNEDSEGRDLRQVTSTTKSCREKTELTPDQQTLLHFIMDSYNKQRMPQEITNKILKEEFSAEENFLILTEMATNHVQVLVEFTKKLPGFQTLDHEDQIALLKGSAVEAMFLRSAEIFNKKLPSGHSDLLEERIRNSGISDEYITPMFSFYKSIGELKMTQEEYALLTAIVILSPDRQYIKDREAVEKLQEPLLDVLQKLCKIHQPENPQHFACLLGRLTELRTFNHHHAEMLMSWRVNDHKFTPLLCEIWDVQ
Chain of Hepatocyte nuclear factor 6 (Homo sapiens) (Q9UBC0 whole entry, looked up, the tested form may be a part): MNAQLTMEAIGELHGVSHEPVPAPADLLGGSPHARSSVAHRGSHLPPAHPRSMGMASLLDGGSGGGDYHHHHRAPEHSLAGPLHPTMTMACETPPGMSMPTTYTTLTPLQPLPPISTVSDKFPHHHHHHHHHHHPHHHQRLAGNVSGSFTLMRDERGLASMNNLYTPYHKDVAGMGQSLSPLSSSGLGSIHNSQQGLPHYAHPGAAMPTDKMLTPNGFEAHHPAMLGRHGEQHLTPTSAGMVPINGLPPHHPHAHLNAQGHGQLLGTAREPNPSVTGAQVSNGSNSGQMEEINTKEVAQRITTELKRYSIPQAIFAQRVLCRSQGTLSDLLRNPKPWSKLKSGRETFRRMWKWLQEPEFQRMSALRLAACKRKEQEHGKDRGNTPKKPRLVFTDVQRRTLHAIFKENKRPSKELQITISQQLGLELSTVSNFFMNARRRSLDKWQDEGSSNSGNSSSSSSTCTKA
Chain of Hypoxia-inducible factor 1-alpha (Homo sapiens) (Q16665 whole entry, looked up): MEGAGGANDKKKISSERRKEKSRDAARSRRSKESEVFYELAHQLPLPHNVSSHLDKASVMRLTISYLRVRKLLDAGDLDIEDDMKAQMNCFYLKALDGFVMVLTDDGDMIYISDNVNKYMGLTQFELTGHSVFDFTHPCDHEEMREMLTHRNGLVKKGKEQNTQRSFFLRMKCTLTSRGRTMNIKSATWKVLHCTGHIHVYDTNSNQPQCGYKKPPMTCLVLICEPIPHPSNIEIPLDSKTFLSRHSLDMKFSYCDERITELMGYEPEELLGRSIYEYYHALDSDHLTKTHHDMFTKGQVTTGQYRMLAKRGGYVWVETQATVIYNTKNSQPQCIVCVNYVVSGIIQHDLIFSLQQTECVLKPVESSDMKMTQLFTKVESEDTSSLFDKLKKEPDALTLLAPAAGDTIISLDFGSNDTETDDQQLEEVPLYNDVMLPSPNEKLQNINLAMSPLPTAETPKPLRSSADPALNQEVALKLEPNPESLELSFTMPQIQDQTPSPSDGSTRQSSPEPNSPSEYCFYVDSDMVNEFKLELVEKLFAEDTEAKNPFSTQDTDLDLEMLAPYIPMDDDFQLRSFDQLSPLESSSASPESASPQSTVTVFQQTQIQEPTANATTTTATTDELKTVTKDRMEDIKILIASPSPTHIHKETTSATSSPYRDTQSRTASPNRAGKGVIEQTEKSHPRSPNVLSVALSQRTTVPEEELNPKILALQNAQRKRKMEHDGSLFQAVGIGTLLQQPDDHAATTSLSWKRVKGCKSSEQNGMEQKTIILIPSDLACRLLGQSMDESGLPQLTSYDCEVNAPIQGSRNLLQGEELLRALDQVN

With `Cc1cc2c(cc1C(F)(F)F)N(C(=O)Nc1ccc(Oc3cccnc3C)nc1)CC2`, the result in assay [1], in assay [2], in assay [3], in assay [4], in assay [5] and in assay [6] was inactive. Also, the compound was called inactive in [7], in [8], in assay [9], in [10], in [11] and in [12]. The call in [13], in assay [14], in assay [15], in [16], in [17] and in assay [18] was inactive.

By AC50 is commonly meant the concentration giving half of the maximal activity seen. In the case of `Clc1ccccc1C(c1ccccc1)(c1ccccc1)n1ccnc1`, the outcome in assay [1], in assay [2], in [5], in assay [6], in assay [8] and in assay [9] was inactive. For the same compound, the compound was classed as inactive in [10], in assay [12], in assay [13] and in assay [15]. For the same compound, the half-maximal activity concentration (AC50) in [3] is 8.64 µM (active); in assay [4] it was 0.438 µM (active); in assay [7] it was 15.6 µM (active); in [11], 11.1 µM (active); in [16], 19.1 µM (active); in assay [17] it was 15 µM (active). Also, the concentration at half-maximal activity (AC50) in assay [18] is 11.1 µM (active).

On to `O=C=NCCCCCCN=C=O`, for which the result in [1], in assay [2], in [3], in assay [4], in assay [5] and in [6] was inactive. Moreover, the outcome in assay [7], in [8], in assay [9], in [11], in [12] and in [13] was inactive. Further, the compound was classed as inactive in [14], in assay [15], in assay [16], in assay [17] and in assay [18].

Take `Clc1cc(Cl)c2c(c1)N=C1CCCCCN1C2`: the AC50 in [1] is 50 µM (active). Besides, the compound was classed as inactive in [2], in [3], in [4], in assay [5], in [6] and in assay [7]. Moreover, the compound was classed as inactive in [8], in assay [9], in assay [10], in assay [11], in assay [12] and in assay [13]. Besides, the compound was called inactive in assay [14], in [15], in assay [16], in [17] and in assay [18].

Consider `CN1C(=O)N(c2ccccc2Br)Cc2cnc(Nc3ccc4c(c3)OCC(CO)O4)nc21` (stereo not given), for which the outcome in assay [1], in [2], in [4], in assay [5], in assay [6] and in assay [7] was inactive. For the same compound, the result in assay [8], in [9], in assay [10], in [11], in assay [12] and in [13] was inactive. For the same compound, the compound was called inactive in [15] and in assay [16]. The values for the concentration at half-maximal activity (AC50) in assay [3], in [14] and in assay [17] were 12.2 µM (active), 9.59 µM (active) and 33.2 µM (active), respectively.

For `O=C(O)c1ccccc1-n1cc(C(=O)O)c(=O)c2cc(Nc3c(F)cc(F)cc3Cl)c(Cl)cc21`, the outcome in assay [1], in [2], in [3], in assay [4], in [5] and in [6] was inactive. For the same compound, the call in assay [7], in assay [8], in [9], in assay [10], in [11] and in assay [12] was inactive. The call in [13], in [14], in [15], in assay [16], in assay [17] and in assay [18] was inactive.
